Source: paper PMC4336329 (PLoS ONE, 2015)
Hit rate of the full screen: of about 310,000 compounds, about 14,000 (4.5%) showed an effect of 50% or more. Effects have a minus sign here. The full list was thinned out, with strong results kept by preference.

Each compound was assayed against human ether-à-go-go-related gene (hERG) potassium channel (human, UniProt Q12809) (assay: primary screen, population patch clamp on CHO cells stably expressing hERG; higher = less effect of the substance).
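Also: peak tail current of the secondary pulse compared with the same well before compound.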

Sequence of human ether-à-go-go-related gene (hERG) potassium channel (Q12809 whole entry, looked up): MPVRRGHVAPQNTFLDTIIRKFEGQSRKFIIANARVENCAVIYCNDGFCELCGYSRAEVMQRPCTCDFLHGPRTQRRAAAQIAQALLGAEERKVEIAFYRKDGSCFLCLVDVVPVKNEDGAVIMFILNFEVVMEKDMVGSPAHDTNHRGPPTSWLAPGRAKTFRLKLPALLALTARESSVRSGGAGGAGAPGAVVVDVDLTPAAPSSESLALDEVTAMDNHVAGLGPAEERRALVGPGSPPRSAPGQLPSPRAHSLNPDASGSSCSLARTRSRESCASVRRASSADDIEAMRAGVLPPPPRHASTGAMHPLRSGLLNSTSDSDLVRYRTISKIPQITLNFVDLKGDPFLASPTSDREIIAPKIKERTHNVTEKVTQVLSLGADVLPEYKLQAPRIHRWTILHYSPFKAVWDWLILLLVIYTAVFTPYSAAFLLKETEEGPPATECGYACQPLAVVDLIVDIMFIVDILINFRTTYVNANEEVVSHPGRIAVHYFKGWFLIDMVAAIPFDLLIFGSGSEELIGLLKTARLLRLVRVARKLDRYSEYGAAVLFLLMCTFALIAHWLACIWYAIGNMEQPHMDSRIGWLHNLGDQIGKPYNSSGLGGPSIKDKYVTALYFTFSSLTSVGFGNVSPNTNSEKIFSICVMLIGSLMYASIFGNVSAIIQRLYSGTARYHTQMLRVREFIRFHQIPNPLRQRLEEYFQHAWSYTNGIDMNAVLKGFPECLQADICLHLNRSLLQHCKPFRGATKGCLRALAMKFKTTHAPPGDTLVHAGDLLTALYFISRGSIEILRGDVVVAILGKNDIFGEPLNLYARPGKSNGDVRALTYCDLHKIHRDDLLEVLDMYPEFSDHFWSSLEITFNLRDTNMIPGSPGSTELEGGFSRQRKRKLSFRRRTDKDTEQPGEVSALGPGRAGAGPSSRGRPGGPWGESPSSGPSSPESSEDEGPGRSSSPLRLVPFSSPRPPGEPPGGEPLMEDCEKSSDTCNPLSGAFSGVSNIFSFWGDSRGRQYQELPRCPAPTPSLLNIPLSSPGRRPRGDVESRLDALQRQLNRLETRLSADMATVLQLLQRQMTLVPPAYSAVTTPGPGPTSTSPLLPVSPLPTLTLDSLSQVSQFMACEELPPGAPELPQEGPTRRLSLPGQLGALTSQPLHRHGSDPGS

| Structure (SMILES) | hERG current change (%, negative = inhibition) at 10uM |
| --- | --- |
| CCN1CCCC1CN(Cc1cc2ccc(C)cc2[nH]c1=O)C(=S)Nc1ccccc1OC (stereo not drawn) | 46.7% |
| CCOC(=O)N1CCC(N2C(=O)c3ccccc3C2Nc2ccc3c(C)cc(=O)oc3c2)CC1 (stereo not drawn) | -63.8% |
| Cc1ccc(S(=O)(=O)N(CC(=O)Nc2ccccc2C(=O)O)c2ccc(Cl)cc2)cc1 | 13.6% |
| O=C(CCC1CCCN(Cc2ccc3c(c2)OCCO3)C1)NCc1ccccc1F (stereo not drawn) | -24.2% |
| CN1CCN(C2=Cc3ccccc3Sc3cc(F)c(Cl)cc32)CC1.O=C(O)/C=C\C(=O)O | -12.4% |
| CCC(C(=O)Nc1ccc(C)cc1)c1ccccc1 (stereo not drawn) | 19.1% |
| CN(C)CCCN(C(=O)c1ccc(Br)s1)c1nc2cc3c(cc2s1)OCCO3.Cl | -33.9% |
| CCN1CCN(C/C(C)=C/c2ccccc2)CC1 | 4.72% |
| Cc1ccccc1-c1nc(CN2CCCC(C(=O)NCc3cccnc3)C2)c(C)o1 (stereo not drawn) | -64% |
| Cc1sc2ncnc(SCC(=O)Nc3ccc(CN4CCCC4)cc3)c2c1C | -72.6% |
| COCCOCC(O)CN1CCN(c2ccccc2)CC1.O=C(O)C(=O)O (stereo not drawn) | -3.37% |
| CC1CCCN(C(=O)CCc2nnc(-c3ccc4c(c3)OCO4)o2)C1 (stereo not drawn) | -4.43% |
| O=C(NCCN1CCN(c2ccccc2)CC1)Nc1ccccc1Cl | -43.3% |
| CCOC(=O)CSc1nnc(CNC(=O)c2ccc(OC)cc2OC)n1C | -18.4% |
| CCOc1cc(CNCc2ccccc2)ccc1OCc1ccc(Cl)cc1.Cl | -33.1% |
| O=C(Nc1cccc(Cl)c1)c1ccc(NCCCN2CCOCC2)c([N+](=O)[O-])c1 | -37.9% |
| C#CCSc1nnnn1-c1cccc(Cl)c1 | -9.19% |
| O=C(CSc1nnc(NC(=O)c2ccco2)s1)NC1CCCC1 | 18.6% |
| CC1CCCN(C(=O)CN2CCC(c3nc4ccc(Cl)cc4[nH]3)CC2)C1 (stereo not drawn) | -67.8% |
| CC(=O)O.CN1CCCC(CN2c3ccccc3Sc3ccccc32)C1 (stereo not drawn) | -28.4% |
| CCN(CC(=O)Nc1c(F)cccc1F)C(=O)c1ccc(N2C(=O)c3ccccc3C2=O)cc1 | 1.38% |
| CCOc1nc(NCCO)nc(Nc2ccc([N+](=O)[O-])cc2)n1 | -9.66% |

| Structure (SMILES) | hERG current change (%, negative = inhibition) at 10uM |
| --- | --- |
| COc1ccc(S(=O)(=O)C(C#N)c2nc3ccccc3nc2N2CCC(C)CC2)cc1 (stereo not drawn) | 18.6% |
| N#Cc1c(NCCO)nc(NCc2ccccc2)c2c1CCN(Cc1ccccc1)C2 | -27.1% |
| COc1ccc(CNC(=O)C(=O)N2CCC3(CC2)OCCN3S(=O)(=O)c2ccc(C)cc2)cc1 | -29.9% |
| O=C(N/N=C/c1ccc[nH]1)c1cc(-c2cccs2)nc2ccccc12 | 0.659% |
| O=C(/C=C/c1ccc(Cl)c([N+](=O)[O-])c1)c1cccnc1 | -6.3% |
| Cc1ccc(SCC(=O)OCC(=O)NCc2cccs2)cc1 | 5.8% |
| Cc1ccc(S(=O)(=O)NCc2ccccc2)cc1C(=O)N(C)CC(=O)Nc1c(Cl)cccc1Cl | -30.4% |
| COc1ccc(C)cc1Nc1n[n+](-c2ccccc2)c(-c2ccc(OC)c(OC)c2OC)s1.[Cl-] | -71.8% |
| O=C(CN1C(=O)NC2(CCCC2)C1=O)OCCOc1cccc(Cl)c1 | -7.43% |
| O=C(CN1CCN(c2ccccc2)CC1)Nc1cccc([N+](=O)[O-])c1 | 2.69% |
| CCOC(=O)C1=C(c2ccccc2)NC(SCC(=O)NC2CCCCC2)=C(C#N)C1c1ccco1 (stereo not drawn) | -1.35% |
| Cc1ccc(-c2ccc(CCC(=O)O)n2Cc2ccco2)cc1 | 12.2% |
| CC(C)N(CCCNC(=O)C1CCN(C(=O)c2cc3sccc3n2C)CC1)Cc1ccccc1 | -23.2% |
| COc1ccc(C)cc1-n1nnnc1SCc1cn2ccsc2n1 | -28.7% |
| O=S(=O)(c1ccc(SCc2ccccc2)nc1)N1CCCCC1 | 4.03% |
| Cc1ccc(C(=O)CNc2ccccc2)cc1 | 16.2% |
| Cc1cccn2c(CNCC3OCCc4ccccc43)c(C(=O)N3CCCCC3)nc12 (stereo not drawn) | -19.5% |
| OCCC1CN(Cc2ccc(Oc3ncccn3)cc2)CCN1C1CCCC1 (stereo not drawn) | 8.16% |
| O=C(CCS(=O)(=O)c1ccc(F)cc1)Nc1nnc(-c2ccc(F)cc2)o1 | -10.7% |
| CCN1CCc2c(C#N)c(NCc3ccccc3)nc(NCCO)c2C1 | -51.6% |
| O=C(Nc1nc2ccccc2n1CCN1CCCCC1)c1ccco1 | -54.8% |
| CCOC(=O)c1c(C)[nH]c(C)c1S(=O)(=O)N(C)CC(=O)Nc1cc(C)ccc1OC | -24.7% |

| Structure (SMILES) | hERG current change (%, negative = inhibition) at 10uM |
| --- | --- |
| C=CCNC(=S)N1CCN(c2ccc([N+](=O)[O-])cc2)CC1 | -63.6% |
| Cc1cccn2c(=O)c(/C=C(\C#N)S(=O)(=O)c3ccccc3)c(N3CCN(Cc4ccccc4)CC3)nc12 | -4.68% |
| CN1CCN(C(=O)/C(=C/c2ccc(F)cc2)c2ccsc2)CC1.Cl | -70.1% |
| O=C(CCSc1ccccc1)Nc1ncccn1 | 14.9% |
| CCN(CC)c1ccc(CNCCc2ccccc2F)cc1.Cl | -5.46% |
| O=C(CCC1CCCN(C(=O)c2ccc3c(c2)OCO3)C1)NCc1ccc(F)c(F)c1 (stereo not drawn) | -8.73% |
| CCOc1ccc(NC2=C(Cl)C(=O)N(Cc3ccccc3)C2=O)cc1 | -0.258% |
| O=C(NCc1ccccc1)C1=C[C@@H](c2ccccc2)C[C@@H](OCc2ccc(CO)cc2)O1 | -14.4% |
| COc1cc(SC)ccc1C(=O)N1CCN(S(=O)(=O)/C=C/c2ccccc2)CC1 | -56.5% |
| O=c1[nH]c(=O)n(-c2ccccc2Cl)c(O)c1C=NCCN1CCCCC1 | 6.09% |
| CCc1cc(C(=O)OC)c(NC(=O)CC2SC(N)=NC2=O)s1 (stereo not drawn) | -6.56% |
| O=C(NCCNC(=O)c1ccccn1)c1ccccc1 | 11.7% |
| O=C(COC(=O)c1ccc[nH]c1=O)NC1CCCCCC1 | 46.2% |
| Clc1cccc(CNCCc2ccc3c(c2)OCO3)c1.O=C(O)C(=O)O | -24% |
| CCOc1cc(N2CCOCC2)c(OCC)cc1NC(=O)CN1C(=O)NC(CC(C)C)C1=O (stereo not drawn) | -70.4% |
| COc1ccc(-c2noc(CSc3nnc(-c4ccccc4)n3C)n2)cc1 | -32.8% |
| Brc1ccc(-c2cn3c(n2)CCc2ccc4cccnc4c2-3)cc1 | 12.5% |
| COc1ccc(C)cc1NC(=O)CN1CCN(c2ccc(F)cc2)CC1 | -50.4% |
| CCCCc1nc2ccccc2c(C(=O)O)c1C | 7.29% |
| Cc1nc2c(-c3ccc(F)cc3)c(C)nn2c(C)c1CCC(=O)N1CCN(c2ccc(F)cc2)CC1 | -74.6% |
| CCN(CC(=O)NCc1ccc(Cl)cc1)C(=O)CN1C(=O)NC(CC)(c2ccccc2)C1=O (stereo not drawn) | -6.03% |
| CCOc1ccc2c(CC)cc(=O)oc2c1OCC | -18.9% |

| Structure (SMILES) | hERG current change (%, negative = inhibition) at 10uM |
| --- | --- |
| COC(=O)Cn1ccc2cc(S(=O)(=O)N3CCCCC3)ccc21 | -8.73% |
| CCOC(=O)C1(CCOc2ccccc2)CCN(Cc2ccccc2OC)CC1 | -71.4% |
| CC(C)(C)C(=O)Nc1sc2c(c1C#N)CCN(Cc1ccccc1)C2.Cl | 1.78% |
| N#Cc1nc(-c2ccco2)oc1N1CCOCC1 | 4.48% |
| COc1ccccc1C(=O)NC(=S)Nc1ccc(N2CCOCC2)c(Cl)c1 | 13.1% |
| CCOc1ccc(NC(=O)N2C[C@H]3C[C@@H](C2)c2cccc(=O)n2C3)cc1 | 8.54% |
| Cc1nnc(NC(=O)c2cc(-c3ccco3)nc3ccccc23)s1 | 2.18% |
| CN1CCN(/N=C/c2ccc(-c3ccc([N+](=O)[O-])cc3Cl)o2)CC1 | -46.2% |
| COc1cccc(CN(C)C(=O)CCN(c2ccccc2)S(=O)(=O)c2ccc(C)cc2)c1OC | -30.4% |
| CCOC(=O)C1(Cc2cccc(F)c2)CCN(Cc2cnn(CC)c2C)CC1 | -16.6% |
| CSc1ccc(C(=O)N2CCC(CCC(=O)NC3CC3)CC2)cc1 | -30.8% |
| CC1=C(C)CS(=O)N(S(=O)(=O)c2ccccc2)C1 (stereo not drawn) | -16.3% |
| CCCC[C@@H]1C[C@H]1[C@@H](NC(=O)c1cccs1)c1ccc(Cl)cc1 | -9.44% |
| COc1cccc(CNC(=O)c2ccc(CS(=O)(=O)Cc3ccc(C)cc3)o2)c1 | -12.8% |
| CC1CC(C)CN(CCOCCSc2ccc(Cl)cc2)C1.O=C(O)C(=O)O (stereo not drawn) | -72.4% |
| COc1ccc(CCn2c(=N)c(S(=O)(=O)c3ccccc3)cc3c(=O)n4ccccc4nc32)cc1 | 10.9% |
| CCC(O)(CC)C(=O)N/N=C/c1cc(Br)cc(Br)c1O | -1.02% |
| COc1cccc2cc(C(=O)NCc3ccccc3Br)c(=O)oc12 | 19% |
| Nc1nc(CN2CCC(Cc3ccccc3)CC2)nc(Nc2ccccc2)n1 | -82% |
| O=C(CSc1nnc(-c2ccc(F)cc2)o1)Nc1ccc(S(=O)(=O)N2CCCC2)cc1 | -2.73% |
| Cc1ccccc1CC(=O)Nc1ccc2c(C)cc(=O)oc2c1 | -15.3% |
